CYP2C19 activ: activators of human cytochrome P450 2C19 | 96,000 tested, under 10 active | recombinant CYP2C19, luciferin-H EGE luminescence; active compounds read high; 0 = fully inhibited enzyme, 1 = untreated enzyme | P33261 | activation factor at 5 µM;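 active = activation factor of at least 2 at 5 µM in the primary screen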;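 note: 0 = wells with 2.5 mM tranylcypromine and 1 = vehicle-only wells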
CYP2C19 inhib: blocks human cytochrome P450 2C19; AID 778; inhibition, % at 5 µM; actives 21% (n = 96,000); CYP2C19 Supersomes, luciferin-H EGE luminescence, 30 min;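 active = CYP2C19 inhibition above a set limit at 5 µM in the primary screen, cut at about 50% in these data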;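 note: plate controls were negative control wells for no effect and 2.5 mM tranylcypromine positive control for full effect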
CYP2C9 inh: inhibitors of human CYP2C9; AID 777; inhibition, % at 5 µM; actives 20% (n = 96,000); CYP2C9 Supersomes, luciferin-H conversion, luminescence;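 active = blocking of liver enzyme CYP2C9 beyond about 50% at 5 µM, limit read from the data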
hDAT+cocaine: changed human dopamine transporter uptake under cocaine IC80; Q01959; LLC-PK1 hDAT cells, [14C]-dopamine uptake with cocaine IC80; actives deviate in either direction; B-score at 10 µM; actives 1.3% (n = 110,000); AID 449768;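 active = Z score or B-score, a plate-position-corrected score, falls beyond the plate's 99.7% confidence bounds, in either direction; inactive = both scores lie inside the 99.7% bounds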;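 note: scored against the spread of the other compound wells on the same plate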
Target sequence (Q01959 whole entry, looked up): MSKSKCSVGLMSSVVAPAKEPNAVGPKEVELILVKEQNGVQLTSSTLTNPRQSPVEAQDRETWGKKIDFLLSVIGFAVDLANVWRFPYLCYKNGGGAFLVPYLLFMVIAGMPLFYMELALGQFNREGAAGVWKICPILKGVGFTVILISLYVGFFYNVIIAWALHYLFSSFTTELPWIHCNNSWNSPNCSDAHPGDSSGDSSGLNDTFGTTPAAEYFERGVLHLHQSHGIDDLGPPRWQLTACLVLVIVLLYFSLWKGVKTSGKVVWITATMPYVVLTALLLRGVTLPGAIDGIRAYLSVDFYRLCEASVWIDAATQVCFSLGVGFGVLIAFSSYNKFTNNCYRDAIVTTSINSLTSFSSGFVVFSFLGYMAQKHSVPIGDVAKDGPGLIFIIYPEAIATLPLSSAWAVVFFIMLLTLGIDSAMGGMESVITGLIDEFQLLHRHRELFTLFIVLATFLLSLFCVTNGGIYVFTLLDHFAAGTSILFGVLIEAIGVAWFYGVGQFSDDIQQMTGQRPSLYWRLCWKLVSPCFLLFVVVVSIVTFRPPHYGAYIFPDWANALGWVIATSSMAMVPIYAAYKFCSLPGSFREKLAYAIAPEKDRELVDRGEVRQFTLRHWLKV
D1 allo mod: D1 dopamine receptor (human) allosteric modulation; P21728; HEK293 D1, CRE-luciferase, dopamine EC30 potentiation; actives deviate in either direction; B-score at 10 µM; actives 5.9% (n = 58,000);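 active = luminescence count or its row- and column-corrected plate score outside the 99.7% band of the plate's sample wells, on either side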
CYP2C9 activ: CYP2C9 (human) activation. P11712. recombinant CYP2C9, luciferin-H conversion, luminescence; active compounds read high; factor 1 = untreated enzyme, 0 = blocked. activation factor at 5 µM. actives 1.4% (n = 96,000). AID 1024;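 active = activation factor of 2 or more for CYP2C9 at a 5 µM dose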;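 note: 0 = sulfaphenazole-blocked wells and 1 = vehicle-only wells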
* = called active by the depositor; / = not tested or not shown. Shown are actives, neighbours in structure and some others; about 28% of the full set was active somewhere.

SMILES	CYP2C19 activ	CYP2C19 inhib	CYP2C9 inh	hDAT+cocaine	D1 allo mod	CYP2C9 activ
CCc1cccc2c(SC(C)C(=O)NCC3CCCO3)nc(-c3ccccc3)nc12 (stereo not drawn)	0.6	35.7	60.8*	-0.851	/	0.4
CCOC(=O)C1=C(C)N(CCC(=O)O)C(=O)NC1c1ccccc1Cl (stereo not drawn)	/	/	/	-0.484	/	/
COc1ccc(CCC(C(O)C(F)(F)F)S(=O)c2ccccc2)cc1 (stereo not drawn)	0.4	60.2*	50.3*	0.0879	0.0295	0.5
CCOC(=O)N1CCN(Cc2nc(-c3ccc(C)cc3)no2)CC1	1	1.4	5.5	0.428	-0.0207	0.9
COc1ccccc1N(CCC#N)C(=O)CSc1nc(-c2ccccc2)cn1N	0.3	74.7*	21.0	1.65	-0.38	0.8
CCN(CC)S(=O)(=O)c1ccc(C(=O)Nc2cccc(C)c2)cc1	0.4	55.3*	54.7*	0.636	/	0.5
Cc1cc(-c2c(C)[nH]n(-c3ccc(Cl)cc3)c2=O)n[nH]1	0.7	30.8	54.7*	-0.389	/	0.5
CCOC(=O)c1cnn2c(C(F)(F)F)cc(-c3cn(C)nc3C)nc12	0.4	57.1*	84.7*	0.74	0.654	0.2
Cc1noc(C)c1COC(=O)CCCOc1ccc(Cl)cc1Cl	0.2	84.3*	80.3*	-0.291	/	0.2
Cc1nn(-c2ccccc2)c(=S)n1-c1ccccc1	1.2	-18.9	-22.8	1.62	-0.273	1.2
COc1cc(OC)cc(C(=O)N/N=C/c2ccc(OC)c(COc3ccc(F)cc3)c2)c1	0.7	32.9	9.9	/	/	0.9
Cc1nnc(SCc2ccc(C(=O)O)cc2)s1	1.1	-5.9	2.4	0.14	/	1
Cc1cc(C)cc(Oc2ccc(C(F)(F)F)cc2C#N)c1	0.4	57.5*	52.0*	0.749	/	0.5
CCn1nnnc1SCC(=O)NCc1ccc2c(c1)OCO2	/	/	/	0.00205	/	/
O=C(NCc1ccco1)c1cccc(F)c1	1.1	-10.0	-12.8	0.113	-0.382	1.1
CCN(Cc1ccccc1)C(c1ccccn1)c1nnnn1C(C)(C)CC (stereo not drawn)	0.1	86.0*	70.9*	-0.945	-0.998	0.3
O=C(O)c1cc(S(=O)(=O)N2CCOCC2)ccc1N1CCOCC1	1.1	-5.2	-20.9	-0.361	/	1.2
COCCNC(=O)CN(c1ccccc1OC)S(C)(=O)=O	1	-3.3	-5.0	-1.08	0.649	1.1
O=C(C1CCC(CNS(=O)(=O)c2cccc3cccnc23)CC1)N1CCCC1 (stereo not drawn)	1.1	-11.7	-28.3	0.583	0.908	1.3
COc1cccc(CNC(=O)CN(c2cc(C)cc(C)c2)S(=O)(=O)c2c(C)noc2C)c1	0.5	54.8*	58.4*	1.49	0.0367	0.4
COc1ccc(NC(=O)CC2CCCCC2)cc1OC	0.1	93.6*	23.4	1.28	-1	0.8
Cc1ccc2c(c1)N(C(=O)c1ccco1)C(C)(C)c1ssc(=S)c1-2	0.7	33.0	53.8*	-0.238	/	0.5
COc1ccc(CC(=O)NNC(=S)Nc2ccc(Br)cc2)cc1	0.6	41.7	52.4*	-0.62	/	0.5
C=CCOC(=O)CSCC(NC(=O)OC(C)(C)C)C(=O)OCC (stereo not drawn)	0.4	58.1*	45.4	-0.818	/	0.5
Oc1[nH]c2ccccc2c1C=Nc1ccc2c(c1)OCCO2	0.8	18.4	-2.9	1.08	-2.93*	1
SMILES	CYP2C19 activ	CYP2C19 inhib	CYP2C9 inh	hDAT+cocaine	D1 allo mod	CYP2C9 activ
CC(C)(C)C(=O)Nc1ccc(C(=O)NNC(=O)Cc2ccccc2)cc1	1.1	-8.4	-25.3	-0.561	/	1.3
CCOC(=O)c1c(C)[nH]c(C(=O)OCC(=O)NC2CCS(=O)(=O)C2)c1C (stereo not drawn)	1.1	-11.2	8.1	0.0413	/	0.9
O=C(NCCc1ccccc1)[C@@H]1CC=C[C@@H]2CCN(Cc3ccc(Cl)c(Cl)c3)C(=O)[C@@H]21	/	/	/	3.19*	/	/
O=S(=O)(c1cccs1)N1CN(Cc2ccc(F)cc2)c2nc3ccccc3nc21	0.8	22.3	70.5*	0.817	/	0.3
COc1ccc2nc(SCC(=O)Nc3ccc(S(=O)(=O)Nc4nccc(C)n4)cc3)[nH]c2c1	0.7	29.3	22.8	-0.151	/	0.8
Cc1ccc(S(=O)(=O)NC(=O)c2ccc(-c3ccc(-c4ccccc4)cc3)o2)c(C)c1	/	/	/	-2.15*	/	/
NC(=O)C1CCN(S(=O)(=O)c2cccc(S(=O)(=O)N3CCCCC3)c2)CC1	0.9	13.6	36.2	-0.378	0.217	0.6
COc1ccc(NC(=O)NCCCN2CCCC2=O)c(OC)c1	0.5	53.8*	8.6	/	/	0.9
COC(=O)c1ccc(CSc2nnc3c(Cl)cc(Cl)cn23)o1	0.2	81.5*	3.3	0.185	-0.819	1
Cc1ccc(-c2cc(-c3ccccc3Cl)c(C#N)c(N)n2)o1	0.1	91.9*	81.6*	0.105	-0.178	0.2
C=C(C)c1cccc(C(C)(C)NC(=O)N2CCCCC2CC)c1 (stereo not drawn)	0.5	51.3*	89.4*	0.837	/	0.1
COc1ccc(C(C)=O)cc1CSc1nnc(C)s1	0.3	66.2*	-2.1	-0.158	1.67	1
CCCCNS(=O)(=O)c1ccc(OC)cc1	0.6	37.1	9.0	0.313	/	0.9
O=C(O)CCCCCNC(=O)c1cccc(Br)c1	1.1	-7.4	3.7	0.594	0.373	1
CCN(CC)c1ccc(NC(=O)c2ccc(Br)o2)cc1	0.5	52.3*	-9.0	0.398	-3.53	1.1
O=C(Nc1ccncc1)c1cc(F)cc(F)c1	0.1	86.2*	40.8	0.0699	/	0.6
CCc1ccccc1S(=O)(=O)Cc1ccc(C(=O)N2CCN(c3ccccc3OC)CC2)o1	0.1	91.3*	95.8*	1.79	-2.43*	0
CCCc1c(CC)c(=N)c2ccccc2n1C	1.1	-8.5	11.6	-0.211	-1.81	0.9
CCCOc1ccc(NC2=CC(=O)CC(C)(C)C2)cc1	0.6	37.3	78.9*	-0.0152	/	0.2
CNc1oc(-c2ccc(Cl)cc2)nc1C#N	0.7	32.5	10.0	-0.823	2	0.9
COc1ccc(OCc2ccc(C(=O)NN)cc2)cc1	0.1	92.1*	69.3*	0.0407	/	0.3
COCCNC(=O)CN(c1cc(C(F)(F)F)ccc1Cl)S(C)(=O)=O	0.4	58.4*	-18.5	0.00189	0.278	1.2
COc1ccc(CC(=O)NNC(=S)Nc2ccccc2)cc1Br	0.3	74.3*	37.3	0.162	/	0.6
